NCF1 inh = blocks human p47phox regulatory protein of NADPH oxidases | P14598 | p47phox/p22phox peptide binding, fluorescence polarization, 2 h | inhibition, % at 24.7 µM | hit rate 0.53% among 220,000 | AID 1274;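 active means inhibition above about 30%, limit read from the data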;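 further: 0% = p47phox with labelled peptide and 100% = labelled peptide alone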
Target sequence (P14598 whole entry, looked up): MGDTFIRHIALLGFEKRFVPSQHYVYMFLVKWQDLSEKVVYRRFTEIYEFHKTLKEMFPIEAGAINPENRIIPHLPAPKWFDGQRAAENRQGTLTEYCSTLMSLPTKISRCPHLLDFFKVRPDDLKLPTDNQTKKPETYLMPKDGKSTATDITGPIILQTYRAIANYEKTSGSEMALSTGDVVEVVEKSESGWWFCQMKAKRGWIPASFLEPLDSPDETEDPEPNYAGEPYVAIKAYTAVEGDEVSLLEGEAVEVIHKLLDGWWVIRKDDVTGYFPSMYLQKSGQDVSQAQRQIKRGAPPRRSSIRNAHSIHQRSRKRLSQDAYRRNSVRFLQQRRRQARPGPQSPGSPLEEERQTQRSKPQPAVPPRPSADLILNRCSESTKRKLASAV
HMGR II inh = blocks class II HMG-CoA reductase of Enterococcus faecalis; purified E. faecalis HMGR, NADPH absorbance 340 nm kinetic; inhibition, % at 10 µM; hit rate 0.41% among 190,000;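 active means inhibition above a set limit, the median over all tested compounds plus 3 SD, cut at about 9.5% in these data; inconclusive means no clear call, values can overlap the other calls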;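 further: enzyme runs in reverse so mevalonate oxidation gives rising NADPH absorbance; 0% = complete reaction with DMSO and 100% = background rate lacking mevalonate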
Arbovirus inh = arbovirus infection inhibition; inhibition, % at 10 µM; hit rate 0.37% among 200,000; arbovirus infection cell-based antiviral screen; in the data active means inhibition above about 30%
Ins promoter up = MIN6 insulin promoter up-regulation | AID 1625 | MIN6 insulin promoter-GFP reporter, high-content imaging; hits give high values | hit rate 0.3% among 190,000 | z-score at 5 µM;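 active means z-score above 3 at 5 µM with at least 500 cells counted in the well; inconclusive means wells under 500 cells, flagged as cytotoxic or low count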
Autophagy HCS = alters autophagy in cells; hit rate 0.98% among 190,000; AID 463193; calls only at 10 µM (by protocol); MEF GFP-LC3 puncta imaging; test concentration mostly 10 µM;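 active means percentage of spot-positive cells more than 3 SD above its plate mean, without a fluorescence outlier flag or 80% toxicity; inconclusive means no clear call, values can overlap the other calls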;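 further: spot-positive cell cutoff set from DMSO-treated cells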
DTT redox prof = compounds producing H2O2 with reducing agent – biochemical, NIH compound library profiling, artefact control for MLSCN library redox annotation, primary screen. DTT-dependent redox cycling H2O2, phenol red/HRP absorbance; 100% = 100 µM peroxide control, 0% = buffer. activation, % at 10 µM. hit rate 0.03% among 200,000;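 active means activation of at least 50% relative to the plate's high and low controls in the primary single-dose screen; inactive means activation below 50%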;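 further: compound incubated with DTT at 0.8 mM final as the reducing agent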
The depositor's hits bear a star; i = inactive; ? = inconclusive; . = not tested or not shown; + = active, no number; ! = repeats disagree. This is a sample that favours compounds with a hit; in the whole collection about 2.2% have one here.

SMILES	NCF1 inh	HMGR II inh	Arbovirus inh	Ins promoter up	Autophagy HCS	DTT redox prof
CN(C)CCCN=Cc1c(O)n(Cc2ccc3c(c2)OCO3)c(=O)c2ccccc12	-12.9	3.9	-17.0	-0.58	+	0.0
CCN(CC)c1cccc(OCC(=O)N(C)CCC#N)c1	-26.5	-5.8	1.9	-0.19	+	1.6
COc1ccc(N/C=C/c2nc(SC)nnc2C)cc1	-15.6	-5.4	-11.1	0.26	+	-0.2
O=C1NCCN1Cc1cccc(Cl)c1	-9.6	-8.9	-1.3	.	i	-0.2
NCCCC[C@H](N)c1nnc([C@H](CC(=O)O)NC(=O)C2CCNCC2)o1	-4.8	-2.2	6.1	0.17	i	1.9
Nc1nc(-c2ccccn2)nc(N)c1Cc1ccc(Cl)cc1Cl	1.1	-2.0	-27.5	0.29	+	-0.1
COc1ccc(-c2c(C(F)(F)F)oc3c(CN4CCN(C)CC4)c(O)ccc3c2=O)cc1	4.8	3.9	2.3	-0.06	i	3.2
Cc1ccc(S(=O)(=O)N2CCN(C)CC2)c(C)c1	-4.3	-4.1	2.7	-0.38	i	1.0
CCCCCCN(C(=O)CCCCCN1C(=O)NC(c2ccc(C3CCCCC3)cc2)C(C(=O)OCc2ccccc2)=C1C)C(C(=O)NCCCC)c1ccc(OCC(=O)OC)c(C(=O)OC)c1 (centres undefined)	11.1	.	.	.	.	.
CCOc1cc(NC(=O)C2CCCO2)c(OCC)cc1NC(C)=O (centres undefined)	103.2*	0.3	-8.8	0.56	i	2.5
COc1ccc2cc(C3OCCO3)c(Cl)nc2c1	1.2	-0.2	-8.9	-0.81	i	-0.2
O=C(NCc1ccccc1Cl)c1cc([N+](=O)[O-])ccc1Cl	0.5	18.7*	-0.1	-0.29	i	3.9
N=c1c2c(-c3ccccc3)c(-c3ccccc3)n(Cc3ccco3)c2ncn1CCO	-3.7	1.1	-36.7	?	i	-1.1
Cc1ccc(S(=O)(=O)N2CCN(c3ccnc4cc(Cl)ccc34)CC2)cc1C	-15.2	-3.8	30.3*	-1.42	i	-0.8
O=C(COc1ccccc1C(=O)Nc1ccccc1)c1ccc(Br)cc1	-3.0	10.2*	0.8	-2.83	i	0.0
O=C(NCCN1CCCCC1)c1ccc(Oc2cc(Cl)cc(Cl)c2)o1	30.4*	.	.	-0.53	.	.
Cc1ccc(NC(=O)CCl)cc1S(=O)(=O)N1CCCCCC1	1.1	6.9	-33.3	0.01	+	-0.9
Cc1cc(C)c2c(c1)NC(c1cc3c(cc1Br)OCO3)C1CC=CC21 (centres undefined)	-18.6	-2.9	-10.6	0.55	i	1.7
C1CCCCCC(NCCN2CCNCC2)CCCCC1	-2.1	.	.	-2.41	.	.
CCOC(=O)c1c(-c2ccc(C)o2)csc1NC(=S)NC(=O)c1ccccc1Br	-9.7	-5.7	46.7*	-0.44	i	-0.3
O=C(COC(=O)c1ccc(Cl)c(S(=O)(=O)N2CCCCC2)c1)NCC1CCCO1 (centres undefined)	.	-1.9	5.9	0.61	i	-0.1
CCCCC(=O)N/N=C(/C)C1=C(C)C(C)(C)OC1=O	-2.9	-0.5	-1.6	0.06	i	-1.6
Cc1cc(Nc2cccc([N+](=O)[O-])c2)c2ccccc2n1	-1.2	-15.2	-4.8	-0.36	i	-0.3
CCn1c(COc2ccc(C)cc2)nnc1SCC(=O)NNC(=O)c1ccc(OC)cc1	10.4	-4.9	-6.7	0.37	i	-0.4
c1cnc2ccc(C(c3nnnn3C3CCCCC3)N3CCCCC3)cc2c1 (centres undefined)	-1.3	-4.0	-12.4	-0.06	i	1.4
SMILES	NCF1 inh	HMGR II inh	Arbovirus inh	Ins promoter up	Autophagy HCS	DTT redox prof
COC1=CCC2([N+](=O)[O-])CN(CCO)CC1([N+](=O)[O-])C2 (centres undefined)	-10.4	-7.2	9.8	3.03*	i	-0.2
O=c1cnn([C@@H]2O[C@H](CO)[C@@H](O)[C@H]2O)c(=O)[nH]1	-5.6	-6.8	78.3*	.	i	-1.1
COc1ccc(-n2cc3c(-c4cccc(Br)c4)nnc(C)c3n2)cc1	-79.8	-0.9	-21.9	-0.93	+	-0.4
COc1ccc(/C=C/C(=O)NC(=S)Nc2cc3oc4ccccc4c3cc2OC)cc1	20.0	-7.3	-3.6	0.08	i	0.6
Cc1cc(C)c2nc3nc(C)c(C)cc3c(N)c2c1	34.8*	-2.7	-38.8	-0.82	i	-0.5
COC(=O)c1c(C(C)=O)c(C)n(C)c1C	-12.4	.	.	-0.82	.	.
COc1n[nH]c(C(=O)NCc2ccccc2)c1[N+](=O)[O-]	-9.3	12.1*	24.9	1.11	i	0.1
O=C(Nc1ccccc1O)c1c(O)c2c([nH]c1=O)CCCC2	-6.9	-5.0	22.1	-0.44	i	-0.1
COC(=O)c1ccccc1NC(=O)c1cc(-c2cccs2)on1	-21.8	-1.1	-3.2	-0.31	+	-1.5
O=C1N/C(=N/Nc2ccccc2)S/C1=C\c1ccccc1	-23.9	0.1	-21.6	3.19*	i	-5.4
O=C(Nc1ccccc1C(=O)NCc1ccc(Cl)cc1)c1ccco1	31.1*	-0.2	4.6	-0.1	i	2.5
Cc1cc(=O)n2c(n1)SCOC2	-2.7	.	.	0.09	.	.
Cc1cccc(-c2ncc(CN3CCCC(CO)(Cc4ccccc4C)C3)cn2)c1 (centres undefined)	-38.5	-2.4	-16.8	3.13*	i	-0.4
COc1ccc(OC)c(C2=NOC(C(=O)NCC3CCCO3)C2)c1 (centres undefined)	-2.1	1.1	4.7	3.67*	i	0.1
Cc1ccc(C)c(CN2CCNC2=O)c1	137.0*	-7.0	-1.4	.	i	-0.4
Cc1ccc(NC(=O)Cn2nnc(-c3ccccc3NC(=O)c3cccs3)n2)cc1	-10.9	-1.6	-21.2	0.1	+	0.2
COc1cc2c(cc1OC)C(C(=O)NCc1cccnc1)C(c1cccnc1)N(C)C2=O (centres undefined)	0.1	-0.6	0.2	0.03	i	1.3
CC(=O)c1ccc(OCCCC(=O)NCC(c2ccco2)N(C)C)cc1 (centres undefined)	-5.4	-2.4	-4.0	-0.65	i	-0.4
CCC(=Cc1ccc(CC)cn1)CC	9.4	.	.	0.88	.	.
CC(Sc1cccc[n+]1[O-])C(=O)Nc1ccc(Oc2ccccc2)cc1 (centres undefined)	-10.6	-1.0	-8.2	-0.19	i	-0.8
O=C1C2C3C=CC(C4CC34)C2C(=O)N1/N=C/c1ccc(-c2ccc([N+](=O)[O-])cc2)o1 (centres undefined)	-25.3	-5.0	-3.6	0.14	i	0.5
Cc1ccc(-c2nnc(-n3ncc(C#N)c3N)c3ccccc23)cc1C	42.0*	-1.5	-14.8	0.25	i	3.6
CC(Sc1nnc2ccccn12)C(N)=O (centres undefined)	-8.8	-1.4	4.1	0.97	i	-0.9
CC(NC(=O)c1cccs1)c1ccc2c(c1)OCO2 (centres undefined)	-6.0	-3.8	-2.8	.	i	2.8
COc1cccc(/C=N/NC(=O)CCNc2n[nH]c(=O)[nH]c2=O)c1OC	3.4	-7.2	3.4	0.08	i	-0.1
COC(=O)c1ccc(OC(C)C(=O)c2ccc(C)cc2)cc1 (centres undefined)	-5.5	-2.4	-0.7	-0.58	i	-0.1
